# Data taken from PubChem BioAssay (NCATS).
# Unmarked numbers belong to inactive results. Inconclusive results are not listed. Entries that show only a call come without a potency. Calls of active or inactive are those of the source. Unless noted, calls come from the whole dose curve; as a rule, active = well fitted curve in the direction sought with a large enough effect; inconclusive = small, poorly fitted or top-dose-only effect, or another doubt; inactive = no such curve, though single readings can be large; an effect the other way counts as inactive or inconclusive.
# What was measured:
# [1] = target: DNA repair nuclease/redox regulator APEX1 (Homo sapiens) (UniProt P27695); assay: qHTS Validation Assay for Inhibitors of the Human Apurinic/apyrimidinic Endonuclease 1 (APE1) (AID 1705;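 note: TAMRA fluorescence gain over two minutes as APE1 cuts a quenched THF abasic duplex; series mostly up to about 57 µM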)
# Outline: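 Fluorogenic double-stranded THF abasic-site substrate (5'-TAMRA/3'-BHQ-2), 50 nM final. Enzyme preincubated with compound 15 min at room temperature, then substrate added. Kinetic fluorescence (ex 525/em 598 nm) read three times at 60 s intervals; activity taken as third-minus-first read difference.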
# [2] = Counterscreen for APE1 Inhibitors: Fluorescent Dye Displacement Validation Assay (AID 1707)
# Outline: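 Signal: ThO fluorescence (ex 480 nm/em 540 nm) on binding 50 nM dsDNA; displacement by test compound reduces it. Conditions: 250 nM dye, 50 mM Tris-HCl pH7.5, 2 mM MgCl2, 50mM NaCl, 0.01% Tween-20.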
# [3] = target: Endonuclease 4 (Escherichia coli (strain K12)) (UniProt P0A6C1); assay: Counterscreen for APE1 Inhibitors: qHTS Validation Assay for Inhibitors of Endonuclease IV (AID 1708)
# Outline: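 Measured as reaction progress, the fluorescence gain between first and third kinetic reads after adding 50 nM TAMRA/BHQ-2 THF duplex to 2 nM enzyme preincubated 15 min with compound; 2 mM MgCl2, pH 7.5.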
# [4] = target: Ferritin light chain (Equus caballus) (UniProt P02791); assay: qHTS Validation Assay for Identification of Novel General Anesthetics (AID 2323); note: series mostly up to about 77 µM
# Outline: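 Horse-spleen apoferritin (10 uM) in PBS with 50% saturated 1-aminoanthracene; compounds pin-transferred, 10 min at room temperature. Fluorescence read at 380/535 nm, normalized to free 1-AMA and 1-AMA/apoferritin values; four-parameter Hill fit.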
# [5] = Validation screen for inhibitors of Lassa infection (AID 463096; calls by dose curve; note: potency is the fitted concentration of half-maximal effect)
# [6] = Validation screen for small molecules that induce DNA re-replication in MCF 10A normal breast cells (AID 463097); note: nearly all actives have a fitted effect of over 60% in size; note: potency is the fitted concentration of half-maximal effect
# Outline: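 MCF 10A cells exposed to compound 48 hr at 37 C, 5% CO2, then Hoechst-stained 40 min. Laser-scanning imaging of nuclear DNA content (405 nm ex, 500-530 nm em); re-replication scored as rise in nuclei with elevated fluorescence intensity.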
# [7] = Quantitative high throughput screen for delayed death inhibitors of the malarial parasite plastid, 96 hour incubation (AID 488745); note: nearly all actives have a fitted effect of over 70% in size; note: potency is the fitted concentration of half-maximal effect
# Outline: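 Luciferase-expressing P. falciparum, infected RBCs 2% Hct/0.1% parasitemia (final); 96 h cpd exposure, 37 C, 5% CO2; RPMI 1640 + 0.5% Albumax, bicarbonate, gentamycin. Readout: luminescence loss = growth inhibition.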
# [8] = target: Transient receptor potential cation channel subfamily V member 1 (Homo sapiens) (UniProt Q8NER1); assay: HTS Assay for Compounds that Act as Enhancers of the Vanilloid Receptor 1 (AID 488979)
# Outline: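 TRPV1-expressing cells loaded with Fluo-8 calcium dye; compounds added and calcium influx read kinetically for 3 min (agonist phase), then capsaicin at EC20 added and read 2 min more for enhancement. Fluorescence ex 480/em 520 nm.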
# [9] = target: Thyrotropin-releasing hormone receptor (Homo sapiens) (UniProt P34981); assay: qHTS for Small Molecule Agonists and Allosteric Enhancers of Human TRH Receptor: Validation Screen for Agonists (AID 493127;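 active = calcium activation more than 3 SD above the typical response in the agonist read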;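 note: intracellular calcium rise by fluo-8 fluorescence before TRH EC20 addition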); details: TRH receptor agonist cell assay; at 2 µM; stronger effect = higher value
# Outline: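 Read-out: intracellular calcium release measured kinetically by FDSS (fluo-8, ex 480/em 530 nm), 1 reading/s after a 10-cycle baseline. TRHR cells, 2000/well, cultured 18 h at 33.5C, dye-loaded at room temp. Compound-evoked positive calcium signal flags agonists.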
# [10] = target: Phospholipid hydroperoxide glutathione peroxidase GPX4 (Homo sapiens) (UniProt P36969); assay: Primary qHTS Assay for Inhibitors of Recombinant Selenoprotein Glutathione Peroxidase 4 (GPX4) (AID 1845192); note: series mostly up to about 50 µM; nearly all actives have a fitted effect of over 65% in size
# Outline: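 qHTS, GR-coupled: GPX4 200 nM + cpd 30 min RT → GSH 1 mM, NADPH 0.5 mM, GR 100 nM → CHP 0.5 mM start; fluor 340/450 at t0 and t15 min; no-enzyme wells as control.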
# Sequence of Transient receptor potential cation channel subfamily V member 1 (Homo sapiens) (Q8NER1 whole entry, looked up): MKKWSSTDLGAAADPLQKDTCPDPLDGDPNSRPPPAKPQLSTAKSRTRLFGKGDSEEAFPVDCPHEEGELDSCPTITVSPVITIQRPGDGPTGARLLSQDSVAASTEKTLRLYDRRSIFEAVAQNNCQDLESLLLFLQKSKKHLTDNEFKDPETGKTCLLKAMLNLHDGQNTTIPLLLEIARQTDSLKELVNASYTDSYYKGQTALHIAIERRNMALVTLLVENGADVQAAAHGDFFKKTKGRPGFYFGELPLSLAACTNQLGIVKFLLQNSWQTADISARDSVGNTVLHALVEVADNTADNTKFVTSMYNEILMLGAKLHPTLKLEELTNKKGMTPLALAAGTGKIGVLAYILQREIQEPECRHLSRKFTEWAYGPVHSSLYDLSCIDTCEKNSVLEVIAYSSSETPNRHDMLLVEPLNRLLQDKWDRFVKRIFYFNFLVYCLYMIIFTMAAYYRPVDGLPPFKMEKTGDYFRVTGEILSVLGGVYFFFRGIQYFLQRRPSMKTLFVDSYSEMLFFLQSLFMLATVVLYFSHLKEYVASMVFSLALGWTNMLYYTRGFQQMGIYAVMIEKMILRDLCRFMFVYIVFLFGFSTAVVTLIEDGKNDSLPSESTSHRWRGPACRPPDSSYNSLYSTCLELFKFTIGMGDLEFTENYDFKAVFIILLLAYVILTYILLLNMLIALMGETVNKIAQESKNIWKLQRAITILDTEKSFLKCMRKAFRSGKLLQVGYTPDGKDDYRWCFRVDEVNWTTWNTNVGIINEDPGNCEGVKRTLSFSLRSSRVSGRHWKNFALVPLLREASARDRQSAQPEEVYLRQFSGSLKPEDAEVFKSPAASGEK
# Sequence of DNA repair nuclease/redox regulator APEX1 (Homo sapiens) (P27695 whole entry, looked up): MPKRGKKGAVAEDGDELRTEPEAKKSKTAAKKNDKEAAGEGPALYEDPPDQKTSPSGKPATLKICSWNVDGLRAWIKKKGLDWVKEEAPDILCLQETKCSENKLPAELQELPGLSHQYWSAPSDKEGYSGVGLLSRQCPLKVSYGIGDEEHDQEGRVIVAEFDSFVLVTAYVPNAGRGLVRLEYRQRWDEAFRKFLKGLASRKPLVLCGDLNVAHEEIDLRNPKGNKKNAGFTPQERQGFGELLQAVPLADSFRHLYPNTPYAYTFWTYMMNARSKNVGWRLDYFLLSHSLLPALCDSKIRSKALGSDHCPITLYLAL
# Sequence of Thyrotropin-releasing hormone receptor (Homo sapiens) (P34981 whole entry, looked up): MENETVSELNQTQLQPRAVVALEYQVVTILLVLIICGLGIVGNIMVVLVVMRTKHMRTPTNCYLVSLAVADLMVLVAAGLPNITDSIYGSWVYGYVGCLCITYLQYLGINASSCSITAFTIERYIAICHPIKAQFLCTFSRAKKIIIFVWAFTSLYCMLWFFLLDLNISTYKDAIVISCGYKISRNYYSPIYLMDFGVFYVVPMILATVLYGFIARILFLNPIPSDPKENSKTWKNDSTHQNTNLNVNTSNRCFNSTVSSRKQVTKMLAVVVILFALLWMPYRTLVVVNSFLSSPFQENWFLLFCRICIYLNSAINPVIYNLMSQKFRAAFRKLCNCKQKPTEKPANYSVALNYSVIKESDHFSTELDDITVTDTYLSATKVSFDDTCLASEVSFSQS
# Sequence of Ferritin light chain (Equus caballus) (P02791 2-175 limits assumed): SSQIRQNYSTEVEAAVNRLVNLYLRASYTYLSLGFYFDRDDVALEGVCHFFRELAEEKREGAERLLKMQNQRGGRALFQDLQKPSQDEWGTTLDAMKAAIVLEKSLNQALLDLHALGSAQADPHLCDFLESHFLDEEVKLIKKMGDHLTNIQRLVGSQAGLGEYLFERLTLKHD
# Sequence of Phospholipid hydroperoxide glutathione peroxidase GPX4 (Homo sapiens) (P36969 whole entry, looked up): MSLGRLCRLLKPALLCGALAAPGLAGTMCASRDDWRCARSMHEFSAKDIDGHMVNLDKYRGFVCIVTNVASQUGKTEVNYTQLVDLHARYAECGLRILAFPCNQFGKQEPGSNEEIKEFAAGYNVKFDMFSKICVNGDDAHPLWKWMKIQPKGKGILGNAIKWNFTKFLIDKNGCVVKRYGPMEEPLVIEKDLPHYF
Structure (SMILES),Potency [1],outcome [2],Potency [3],Potency [4],Potency [5],Potency [6],Potency [7],outcome [8],activation [9],Potency [10]
C=CCN1CC[C@@]2(C)c3cc(O)ccc3CC1[C@@H]2C,inactive,inactive,inactive,inactive,inactive,inactive,inactive,inactive,1.19%,
CCCCN1C2CCC1CC(OC(c1ccc(F)cc1)c1ccc(F)cc1)C2 (centres undefined),inactive,inactive,inactive,,10 µM (active),20 µM (active),1.85 µM (active),,8.5%,
CCCN1CCCC(c2cccc(O)c2)C1 (centres undefined),inactive,inactive,inactive,inactive,inactive,inactive,inactive,inactive,-4.62%,
COc1ccc2c3c1O[C@H]1C(=O)CC[C@@]4(O)C(C2)N(CC2CC2)CCC314 (some centres undefined),inactive,inactive,inactive,inactive,inactive,inactive,inactive,inactive,2.19%,
CC1Cc2cc3c(cc2C(c2ccc(N)cc2)=NN1)OCO3 (centres undefined),inactive,inactive,inactive,inactive,inactive,inactive,inactive,inactive,0.188%,
CCNC(=O)[C@H]1O[C@@H](n2cnc3c(N)ncnc32)[C@H](O)[C@H]1O,inactive,inactive,inactive,inactive,inactive,inactive,inactive,inactive,0%,
CCN(CC)C(=O)N[C@@H]1C[C@@H]2c3cccc4[nH]cc(c34)C[C@H]2N(C)C1,inactive,inactive,,inactive,inactive,inactive,1.17 µM (active),inactive,-2.62%,
NCC#Cc1ccccc1,inactive,inactive,inactive,inactive,inactive,inactive,inactive,inactive,1.69%,
CCCN1CCC[C@@H]2Cc3n[nH]cc3C[C@H]21,inactive,inactive,inactive,inactive,inactive,inactive,inactive,inactive,1.12%,
C[C@]12CC[C@H]3[C@@H](CCC4C[C@H](O)CC[C@@]43C)[C@@H]1CC[C@@H]2O (some centres undefined),inactive,inactive,inactive,,inactive,inactive,inactive,inactive,1.31%,
CCCN1CCC[C@@H](c2cccc(C#N)c2)C1,inactive,inactive,inactive,inactive,inactive,inactive,inactive,inactive,1.31%,
CN1C[C@@H](CS(=O)(=O)N(C)C)C[C@@H]2c3cccc4c3c(cn4C)C[C@H]21,inactive,inactive,inactive,inactive,inactive,inactive,,inactive,1.44%,
CCCN(CCC)C(=O)Cc1c(-c2ccc(Cl)cc2)nc2c(Cl)cc(Cl)cn12,inactive,inactive,inactive,,inactive,,inactive,inactive,-11.1%,
C[N+]1(C)C2CC(OC(=O)C(CO)c3ccccc3)CC1C1OC12 (centres undefined),inactive,inactive,inactive,inactive,inactive,inactive,inactive,inactive,,
N#CC(=Cc1ccc(O)c(O)c1)C(N)=S,,inactive,inactive,,inactive,inactive,inactive,inactive,3.19%,
CCC(CO)NC(=O)[C@@H]1C=C2c3cccc4[nH]cc(c34)C[C@H]2N(C)C1 (some centres undefined),,inactive,,inactive,inactive,inactive,,inactive,-2.81%,
CC12CCC3C(CCC4=C(O)C(=O)CCC43C)C1CCC2=O (centres undefined),inactive,inactive,inactive,inactive,inactive,inactive,inactive,inactive,,
CCCC[N+]1(C)C2CC(OC(=O)C(CO)c3ccccc3)CC1C1OC12 (centres undefined),inactive,inactive,inactive,inactive,inactive,inactive,inactive,inactive,-0.438%,
CNC(C)[C@@H](O)c1ccc(O)cc1 (some centres undefined),,,,,,,,,,inactive
